Bioassay records as filed in PubChem BioAssay.
TWEAK Fn14 block = inhibitors of TWEAK-Fn14 interaction signaling; AID 1159606; inhibition, % at 10 µM; TWEAK-stimulated Fn14 reporter cells, luciferase luminescence, 8 h; actives 2% (n = 360,000); in the data active = inhibition above about 50%
LGR2 antag = inhibitors of bursicon-induced Drosophila LGR2 receptor cAMP signaling; HEK293 LGR2, CRE-luciferase, bursicon-stimulated, 4 h; inhibition, % at 9.99 µM; actives 0.35% (n = 380,000); AID 720647;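 active = drop in luminescence signal, shown as inhibition above about 50% in the replicate tests, limit read from the data, passing the limit was not always enough; inconclusive = probably only some replicates passing the limit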;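 also: agonist challenge used bursicon conditioned medium at about half maximal strength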
EWS-Fli block = inhibitors of EWS/Fli oncoprotein transcriptional activity; A673 NR0B1-luciferase reporter, viability-normalised; inhibition, % at 12.6 µM; actives 0.67% (n = 350,000);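 active = mean inhibition of at least 50% after viability correction, with every replicate also passing that limit; inconclusive = mean reaches 50% but only one of two replicates passes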;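 also: firefly luciferase signal divided by Alamar Blue viability fluorescence both relative to DMSO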
TROY NFkB inh = TROY signaling inhibition. AID 1347056. inhibition, % at 10 µM. actives 0.98% (n = 360,000). Q293 LMP1-TROYcd NF-kB luciferase reporter, 4 h;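 active = compounds whose plate-normalised and pattern-corrected inhibition of the luciferase reporter signal at the single screening dose is 50% or more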
LMP1 NFkB inh = reduces LMP1-driven NF-kappaB luciferase signal; LMP1-induced NF-kappaB luciferase reporter cells, luminescence; inhibition, % at 12.5 µM; actives 0.69% (n = 350,000); AID 504558; in the data active = inhibition above about 41%; inconclusive = no clear call, values can overlap the other calls;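 also: 0% = neutral control wells and 100% = reference inhibitor control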
The depositor's hits bear a star; ? = inconclusive; . = no result given. Only some compounds are listed: those with a hit (about 2.6% of all), similar ones and a draw of the others.

SMILES	TWEAK Fn14 block	LGR2 antag	EWS-Fli block	TROY NFkB inh	LMP1 NFkB inh
Cc1oc(-c2cccc3ccccc23)nc1CN1CCN(c2ncnc3ccccc23)CC1	69*	34	20	42	24
Cc1ccc(S(=O)(=O)N(C)C[C@H]2Oc3ccc(NC(=O)CCC(F)(F)F)cc3CC(=O)N([C@H](C)CO)C[C@@H]2C)cc1	.	3	4	.	.
Cc1ccc2oc(C(=O)Nc3ccc(S(=O)(=O)Nc4onc(C)c4C)cc3)c(C)c2c1	-1	-9	-2	-20	66*
CSc1ccccc1C(=O)NCC(c1ccco1)N1CCCCC1 (stereo not drawn)	-2	.	3	0	4
O=C1NC(c2cccc(OCc3ccccc3)c2)Nc2ccccc21 (stereo not drawn)	37	5	39	-6	61*
CCN(CC)CC(O)COCCC12CC3CC(CC(C3)C1)C2 (stereo not drawn)	-7	1	.	-5	2
C[C@H]1CN([C@@H](C)CO)C(=O)c2c(c3ccccc3n2C)-c2ccccc2CO[C@@H]1CN(C)Cc1cccnc1	.	-7	14	.	.
COc1ccc(N/C=C2\CCOC2=O)cc1	9	.	.	-16	-5
Cn1cnc(S(=O)(=O)N2C[C@@H](O)COC[C@H]3O[C@@H](CC(=O)NC4CCC4)CC[C@@H]32)c1	.	-9	.	.	.
Cc1ccc2nc(N(CCCN(C)C)C(=O)c3sc4ccccc4c3Cl)sc2c1	73*	7	.	50*	7
CNC[C@@H]1Oc2ccc(NS(=O)(=O)c3ccc(OC)cc3)cc2C(=O)N([C@H](C)CO)C[C@@H]1C	.	-8	-4	.	.
Nc1cc(Nc2ccccc2)ccn1	11	-7	3	1	1
Cc1noc2ncnc(N3CCCC3)c12	21	-6	-11	12	3
Fc1ccc(-n2nnnc2-c2cnc(-c3cccs3)nc2C(F)(F)F)cc1	102*	.	.	59*	35
COc1cccc(-c2cnc3c(c2)C(=O)N([C@@H](C)CO)C[C@H](C)[C@H](CN(C)Cc2ccc(C(=O)O)cc2)O3)c1	.	1	-6	.	.
Cc1cc(O)c(C(C)C)cc1NC(=O)Nc1ccc([N+](=O)[O-])cc1	4	.	-10	-27	-9
N#CC(C#N)=NNc1ccc(S(=O)(=O)N2CCCCC2)cc1	48	.	14	59*	19
O=C(Nc1ccc(S(=O)(=O)Nc2nccs2)cc1)c1cccc(N2C(=O)c3ccccc3C2=O)c1	8	11	4	-3	4
CCOc1ccc2nc(Cl)c(C3CC(c4ccco4)=NN3S(C)(=O)=O)cc2c1 (stereo not drawn)	-16	11	-7	57*	-4
Cc1cccc(CS(=O)(=O)c2ncc(Cl)c(C(=O)NCc3ccccc3)n2)c1	97*	-17	.	63*	-8
Cc1c(C(=O)N2CCN(Cc3ccc4c(c3)OCO4)CC2)sc2ncnc(N3CCN(c4ccccc4F)CC3)c12	88*	20	12	50	13
CCN(CC)C(=O)c1ccc(-c2cccs2)s1	-34	.	-54	-38	-24
C[C@H](CO)N1C[C@H](C)[C@@H](CN(C)C(=O)Nc2ccc3c(c2)OCO3)Oc2ccc(NS(=O)(=O)c3ccc(F)cc3)cc2CC1=O	.	-2	-3	.	.
O=C(Nc1ccc(CN2CCOCC2)cc1)c1ccc(-c2cc(Cl)ccc2Cl)o1	76*	.	.	51*	6
CC[n+]1c(/C=C2\Sc3ccccc3N2C)ccc2cccc(C)c21	85*	81*	44	64*	-14
SMILES	TWEAK Fn14 block	LGR2 antag	EWS-Fli block	TROY NFkB inh	LMP1 NFkB inh
O=C(C=C=Nc1ccccc1)C(=O)N=C=Cc1ccccc1	86*	21	7	51*	-10
S=c1[nH]cnc2scc(-c3ccc(Cl)cc3)c12	26	8	22	68*	.
CC(=O)NC(C)c1cc(Cl)c2cccnc2c1O (stereo not drawn)	11	-3	21	-6	9
Cc1ccc(S(=O)(=O)Nc2ccc3c(c2)C(=O)N([C@H](C)CO)C[C@H](C)[C@@H](CN(C)C(=O)Nc2ccc4c(c2)OCO4)OCCCC[C@H](C)O3)cc1	.	5	5	.	.
O=C(O)c1ccccc1N/N=C\c1ccnc2ccccc12	90*	.	.	48	39
C[C@@H]1CCCCO[C@H](CN(C)Cc2ccc(C(=O)O)cc2)[C@H](C)CN([C@H](C)CO)C(=O)c2cc(NS(=O)(=O)c3cn(C)cn3)ccc2O1	.	-24	0	.	.
O=C(C[C@H]1C[C@@H]2c3cc(NC(=O)Nc4ccc(C(F)(F)F)cc4)ccc3O[C@@H]2[C@@H](CO)O1)NCc1ccccn1	.	2	9	.	.
Cc1sc2nc3ccc(NCc4ccco4)nn3c(=O)c2c1C	91*	.	.	3	-25
Cc1ccc(C(NC(=O)C(C)C)c2cc([N+](=O)[O-])c3cccnc3c2O)cc1 (stereo not drawn)	22	34	.	7	14
CCCc1cc(N2CCOCC2)n2ncc(-c3ccccc3)c2n1	58*	-12	-34	52*	-3
CCN(CC)c1ccc(-c2nn3c(-c4n[nH]c5c4CCC5)nnc3s2)cc1	41	.	.	52*	3
O=C(NCCc1ccccc1)c1ccc([N+](=O)[O-])cc1	58*	.	.	11	10
C=C(C)CN=C1SC(C(=O)Nc2sc3c(c2C(=O)OC)CCC3)C(N)=C1C(N)=O (stereo not drawn)	57*	5	-5	5	-10
CC(=O)c1c(C)n([O-])c2cc(F)c(F)cc2[n+]1=O	-9	-4	63*	-9	6
Cc1nc(-c2ccc(NC(=O)c3ccco3)cc2)cs1	97*	93*	84*	50*	64*
C[C@H]1CCCCO[C@H](CN(C)Cc2ccc(Cl)c(Cl)c2)[C@@H](C)CN([C@@H](C)CO)C(=O)c2cc(NC(=O)CCC(F)(F)F)ccc2O1	.	22	-4	.	.
CCN(CC)c1c([N+](=O)[O-])c(=O)n(C)c2ccccc12	-4	.	-11	7	-6
O=C(Nc1ccccc1)N1CCCc2ccccc21	8	.	.	-1	1
CO[C@H]1CN(C)C(=O)c2ccc(NC(C)=O)cc2OC[C@@H](C)N(Cc2ccccc2F)C[C@@H]1C	.	9	9	.	.
CC(C)Cn1c(/C=N/Nc2nc3ccccc3[nH]2)nc2ccccc21	-50	19	-12	-14	21
Cc1ccc2[nH]nc(C(=O)N3CCCC(C(=O)c4ccc(Cl)cc4)C3)c2c1 (stereo not drawn)	59*	2	3	48	0
CC(C)c1ccc(-n2cccc2/C=C2/C(=N)N3C=CSC3=NC2=O)cc1	55*	53*	-7	42	2
O=c1c(-c2ccccc2)c(-c2ccccc2)oc2cc(O)cc(O)c12	7	22	-5	32	3
CC(C)c1c(C(=O)N/N=C/c2cccc(OCc3ccccc3)c2)nnn1-c1nonc1N	43	13	.	58*	-11
CC(=O)Nc1ccc2c(c1)C(=O)N(C)[C@@H]1CC[C@@H](CC(=O)NCc3ccccc3Cl)O[C@H]1CO2	.	6	-7	.	.
COc1cc(NC(=O)Nc2ccccc2)c(OC)cc1NC(=O)CN1CCCCC1	78*	.	.	.	-4
CC(=O)NC[C@H]1[C@@H](c2ccc(C3=CCCCC3)cc2)[C@@H](CO)N1C(=O)C1CCC1	.	4	.	.	.
C[C@H](CO)N1C[C@H](C)[C@H](CN(C)S(=O)(=O)c2ccc(Cl)cc2)Oc2ccc(NC(=O)Nc3ccc4c(c3)OCO4)cc2CC1=O	.	13	61*	.	.
